BAZ2B block: blocks human BAZ2B; 4.4% of 360,000 active; Q9UIF8; AlphaScreen BAZ2B-H3K14Ac peptide displacement; Potency, µM (titrated, usually from 114 µM), for inactives: top-dose activity change, negative = inhibition, hits mostly inhibitors; further: on the % scale 0 is the no-effect control and ±100 the full control effect; nearly all actives have a fitted effect of over 60% in size
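In this displacement format the biotinylated H3(5-23) peptide acetylated at Lys14 serves as ligand at 50 nM, with BAZ2B at 50 nM in PBS pH 7.4 containing 0.01% Tween-20. Donor and acceptor beads are 10 ug/mL final.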
PLK1 PBD block: inhibitors of human PLK1 polo-box domain binding | P53350 | AID 720504 | Plk1 PBD binding of FITC phosphopeptide, fluorescence polarization | 2.8% of 360,000 active | Potency, µM, inactives show max response, negative = inhibition, hits mostly inhibitors; further: series mostly up to about 57 µM; on the % scale 0 is the no-effect control and ±100 the full control effect; nearly all actives have a fitted effect of over 65% in size
ALOX12 inh: ALOX12 (human) lipoxygenase inhibition. AID 1671190. P18054. 1.1% of 580,000 active. purified 12hLO, xylenol orange hydroperoxide absorbance. Potency, µM (series often up to 108 µM), for inactives: at the top dose activity change, negative = inhibition, usual class: inhibitors; further: on the % scale 0 is the no-effect control and ±100 the full control effect
Target sequence (P18054 whole entry, looked up): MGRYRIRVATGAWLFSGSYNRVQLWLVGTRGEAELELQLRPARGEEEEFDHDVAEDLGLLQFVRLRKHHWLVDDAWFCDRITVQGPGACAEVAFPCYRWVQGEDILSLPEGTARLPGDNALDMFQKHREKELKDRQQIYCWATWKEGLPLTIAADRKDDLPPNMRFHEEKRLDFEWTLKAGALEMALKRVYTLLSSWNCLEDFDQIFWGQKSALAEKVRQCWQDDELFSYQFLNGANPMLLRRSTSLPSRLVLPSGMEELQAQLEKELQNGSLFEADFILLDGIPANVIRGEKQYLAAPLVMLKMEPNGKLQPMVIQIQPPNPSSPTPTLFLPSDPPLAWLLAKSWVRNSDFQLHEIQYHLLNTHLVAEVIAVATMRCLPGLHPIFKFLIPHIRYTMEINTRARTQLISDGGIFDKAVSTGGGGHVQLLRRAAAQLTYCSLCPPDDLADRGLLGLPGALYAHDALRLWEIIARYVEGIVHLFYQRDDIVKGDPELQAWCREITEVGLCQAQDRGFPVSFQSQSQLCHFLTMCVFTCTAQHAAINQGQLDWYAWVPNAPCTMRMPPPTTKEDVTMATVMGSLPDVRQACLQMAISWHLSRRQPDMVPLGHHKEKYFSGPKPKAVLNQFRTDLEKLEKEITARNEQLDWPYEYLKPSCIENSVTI
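Hydroperoxide product was detected by ferrous iron/xylenol orange as the 573 to 405 nm absorbance ratio. Arachidonic acid at 40 uM (final) was turned over for 30 min at room temperature by 150 nM human 12hLO, pH 7.0 Hepes buffer, after 15 min compound preincubation.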
HP1b chromo inh: blocks HP1-beta chromodomain binding to methylated histone tails; P83916; 0.56% of 390,000 active; AID 540317; AlphaScreen HP1-beta / biotin-H3K9me3 peptide binding; Potency, µM (top dose mostly 114 µM), inactives show top-dose activity change, negative = inhibition, most hits filed as inhibitors; further: nearly all actives have a fitted effect of over 70% in size
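HP1-beta protein (50 nM final) preincubated 30 min at room temperature with biotinylated H3(1-18)K9me3 peptide (50 nM) in PBS pH 7.4, 0.01% Tween-20, then compound added for 30 min. AlphaScreen streptavidin donor/nickel chelate acceptor beads (10 ug/mL final), 30 min dark, luminescence read.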
G9a inh: inhibitors of human histone lysine methyltransferase G9a | G9a H3K9 monomethylation, AlphaScreen, 2 h | Potency, µM (highest dose often 102 µM), inactives show at the top dose activity, negative = inhibition, hits mostly inhibitors | 8.8% of 350,000 active; further: on the % scale 0 is the no-effect control and ±100 the full control effect; nearly all actives have a fitted effect of over 75% in size
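AlphaScreen read-out: biotin-H3K9 peptide (500 nM) methylation by 20 nM enzyme with 20 uM SAM, 2 h at room temperature after 15 min compound preincubation; anti-monomethyl H3K9 antibody plus donor/acceptor beads, 10 min dark.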
JMJD2A Tudor: blocks the human JMJD2A Tudor domain. AlphaScreen JMJD2A-Tudor / H3K4me3 peptide binding. Potency, µM (doses to about 114 µM), for the others: at the highest dose activity change, negative = inhibition, most hits filed as inhibitors. 4.4% of 390,000 active. AID 504339; further: on the % scale 0 is the no-effect control and ±100 the full control effect; nearly all actives have a fitted effect of over 50% in size
Numbers without * were called inactive; ? = inconclusive; / = no result shown; [ ] = dose if it differs, or a comment. Rows were chosen to be rich in hits. Some 9% of all compounds tested hit in one or more screens of this group. The call rests on the fitted dose curve; in most records, active means well fitted curve in the direction sought with a large enough effect; inconclusive means small, poorly fitted or top-dose-only effect, or another doubt; inactive means no such curve, though single readings can be large; an effect the other way counts as inactive or inconclusive. Potency means the concentration at half of the fitted maximal effect.

SMILES	BAZ2B block	PLK1 PBD block	ALOX12 inh	HP1b chromo inh	G9a inh	JMJD2A Tudor
Cc1cc(C(=O)NCC2CCCO2)sc1C (configuration not stated)	-5.5%	-12.4%	-2.5%	18.3%	9.5%[0.501 µM]	-9.7%
O=C(c1cccs1)c1coc2ccc(O)c(CN(CCO)CCO)c12	-2.0%	-1.3%	-34.5%	11.0%	39.8µM*	-13.4%
CCOc1ccc2nc(Cl)c(C3CC(c4ccc(C)cc4)=NN3C(=O)CCCC(=O)O)cc2c1 (configuration not stated)	-1.7%	/	-19.8%	-7.0%	-1.6%[59 µM]	?
O=C(c1cc2cc([N+](=O)[O-])ccc2oc1=O)N1CCCCC1	/	/	-8.2%	/	/	/
CCOc1ccc(NC(=O)CN(C)Cc2cc(=O)n3c(-c4ccccc4)csc3n2)cc1OCC	?	-7.5%	-0.8%	5.5%	50.1µM*	-26.1%
Cc1ccc(C(=O)N/C(=C\c2cccs2)C(=O)NCCCn2ccnc2)cc1C	50.1µM*	1.6%	9.3%	13.3%	11.8%	?
CN(C(=O)c1cccc(N2C(=O)C3CC=CCC3C2=O)c1)C1CCCCC1 (configuration not stated)	-10.2%	-3.0%	-0.1%	12.9%	50.1µM*	-18.8%
O=C1CC(c2ccccc2)Sc2ccccc2N1 (configuration not stated)	-2.2%	?	?	38.4%	44.7µM*	-4.2%
CC(C)(C)c1nnc(N/N=C/c2cc(Br)ccc2O)n(N)c1=O	17.8µM*	-5.1%	0.5%	6.5%	4.9%[59 µM]	22.4µM*
CCN(CC)C(=O)Nc1c(C)n(C)n(-c2ccccc2)c1=O	5.5%	1.4%	392.9%	14.2%	14.7%[59 µM]	3.4%
c1ccc(-c2cnc(C3CCCCC3)o2)cc1	/	-10.6%	-2.7%	21.9%[57 µM]	/	53.1%
CC(=O)Nc1sc(N/N=C/c2ccccc2)nc1-c1ccc(C)cc1	?	-5.6%	-16.9%	?	15.8µM*	?
Cc1cc(Cl)cc(Cl)c1OCCN1CCCC1	-8.6%	-1.0%	?	?	50.1µM*	50.1µM*
O=C(c1ccc(COc2ccccc2Br)o1)N1CCCCCC1	-37.1%	-13.9%	-18.7%	23.4%	-29.9%[12.7 µM]	0.0%
O=C(NC1(O)C(=O)c2ccccc2C1=O)c1c(Cl)cccc1Cl	-18.5%	-26.7%	?	12.1%	56.2µM*	-4.8%
O=C1NCc2ccccc2CC12CCCN(Cc1ccnc3ccccc13)C2 (configuration not stated)	/	/	22.4µM*	/	/	/
COc1ccccc1Oc1nc([N+](=O)[O-])nn1CC(N)=O	1.2%	2.1%	-1.5%	15.4%	13.8%[59 µM]	10.7%
c1ccc(CCC2CCNCC2)cc1	/	/	20.3%	/	/	/
CC(C)(C)NC(=O)NC(=O)CN1CCN(c2ccccc2)CC1	1.3%	5.5%	-1.1%	30.9%	7.5%	-6.2%
Cc1ccc(N2CCN(/N=C/C=C/c3ccccc3)CC2)cc1	2.9%	-4.5%	-0.2%	2.1%	23.7%[59 µM]	-13.6%
COc1ccccc1Cn1c(=O)c2ccccc2n2c(Sc3ncnc4sccc34)nnc12	11.2%	0.0%	0.0%	6.0%	?	-18.2%
COc1cc2c(cc1OC)C1=C(C#N)CN(CC(=O)O)CN1CC2	79.4µM*	-19.5%	-25.5%	-24.1%	35.5µM*	22.4µM*
CC(Cc1cccs1)NC(=S)Nc1ccc(F)cc1 (configuration not stated)	7.9%	-11.0%	-27.5%	35.5%	13.6%[59 µM]	-7.6%
C[S+](=O)([O-])N1CC2(Cc3ccccc31)CN(C(=O)c1ccccc1Cl)C2	/	/	-6.2%	/	/	/
COc1c(O)ccc(/C=C(\C#N)c2nc3ccccc3[nH]2)c1[N+](=O)[O-]	39.8µM*	-5.6%	?	?	7.94µM*	?
SMILES	BAZ2B block	PLK1 PBD block	ALOX12 inh	HP1b chromo inh	G9a inh	JMJD2A Tudor
CCCCCC(=O)NCC(C)NC(=O)CCCCC (configuration not stated)	-2.4%	-5.6%	-1.1%	25.2%	-3.8%	1.4%
Oc1ccccc1C(=S)N1CCN(c2cccc(Cl)c2)CC1	44.7µM*	11.9µM*	?	?	-8.6%[0.501 µM]	?
Cc1[nH]n(C(N)=S)c(=O)c1N=Nc1ccccc1C(F)(F)F	-35.8%	23.8µM*	0.0%	10.3%	?	?
Cc1cc(C)nc(NS(=O)(=O)c2ccc(Br)s2)c1	-1.6%	-24.3%	?	30.1%	50.1µM*	-21.4%
C=CCC1CCCCC12NC(=O)N(c1ccccc1)N2 (configuration not stated)	-0.6%	-8.9%	-8.7%	17.5%	/	-10.3%
CCSc1cc(C)nc2c(-c3ccccc3)c(C)nn12	0.0%	-1.6%	-4.0%	24.0%	-0.3%[59 µM]	2.6%
COc1ccc(C(=O)C=Cc2ccc(OCc3ccccc3)c(OC)c2)cc1OC	/	-8.7%	-21.7%	/	/	/
O=C(NCc1ccc(Cl)cc1)c1ccc(CNc2c(N3CCCC3)c(=O)c2=O)cc1	0.4%	2.9%	?	30.0%	0.6%	-5.1%
CN(c1ccc(O)cc1)c1nc(O)c(C2=c3ccccc3=NC2=O)s1	/	-14.5%	?	-19.3%	/	?
CCCCN(C(=O)c1cc(Cl)nc2ccccc12)c1c(N)n(CCC)c(=O)[nH]c1=O	/	-3.7%	11.0%	/	/	/
O=C1/C(=C\c2ccc(O)c(O)c2)C(c2ccccc2)=NN1c1ccccc1	8.91µM*	15µM*	?	?	3.98µM*	14.1µM*
CC(C)(O)c1cc(=O)sc2nc3ccccc3n12	-3.6%	-0.3%	-8.8%	35.1%	-7.2%[59 µM]	-3.8%
CCCc1[nH]nc2c1C(c1ccc(O)cc1OCC)C(C#N)=C(N)O2 (configuration not stated)	79.4µM*	-11.2%	0.0%	5.3%	?	-17.8%
CC1CCC(NC(=O)CCS(=O)(=O)c2ccc3c(c2)CC(C)N3C(=O)C2CC2)CC1 (configuration not stated)	-17.3%[57.1 µM]	29.9µM*	1.0%	-9.3%	-46.6%	?
CCOC(=O)c1c(NC(C)=O)sc2c(O)c(CN3CCN(CC)CC3)ccc12	?	1.5%	?	-5.5%	25.1µM*	?
CN(C)c1ccc(NC(=O)C(=O)C2C(=O)Nc3ccccc32)cc1 (configuration not stated)	-14.7%	-11.8%	18.3%	21.2%	56.2µM*	-24.6%
Cc1cc(/C=C2/C(=N)N3C(=NC2=O)SN=C3S(C)(=O)=O)c(C)n1-c1ccccc1F	44.7µM*	?	?	-11.7%	50.1µM*	?
Fc1ccccc1Nc1nc(N2CCOCC2)nc(N2CCOCC2)n1	0.6%	0.4%	-10.8%	46.1%	13.9%	-9.6%
